From PubChem BioAssay come the findings set out here.

The structures appear in SMILES notation.

The assay can be described thus: basal MM1S mitochondrial membrane potential changes, profiling panel, cell-based, JC-1 fluorescence, 24 h, 100 nL compound (AID 1170). Also: test concentration not given here. Particulars: higher = more signal.
`CO[C@H]1COC(=O)[C@@H]2CCCN2C(=O)CC=C[C@@H](C)[C@H](OC)COC(=O)CC=C[C@@H]1C`: the z-score was found to be 1.16.

`CC(C)CON=C1C[C@@H](O)[C@@H](O)[C@@H]2[C@@H]3C(=O)N([C@@H](C)c4ccccc4)C(=O)[C@@H]3CC[C@H]12` gave a z-score of -1.32.

On to `O=C1[C@H]2[C@H]3[C@H](O)[C@H](O)CC(=NOC[C@@H](O)COCc4ccco4)[C@@H]3CC[C@H]2C(=O)N1c1ccc(F)cc1F`, for which the z-score is -0.221.

`CO[C@@H]1COC(=O)CCC[C@@H](C)[C@H](OC)COC(=O)CCC[C@H]1C` yielded a z-score of -0.162.

Take `C=CC[C@@H]1C=C[C@H](ON=C[C@@H](OC)[C@H](C)C=CCC(=O)OC)[C@@H](CO)O1`: the z-score was -0.448.

Molecule `CCCC[C@@H](O)C1=C(C)C[C@H]2C(=O)N(Cc3ccccc3)C(=O)[C@H]2[C@H]1CO` returned a z-score of -0.785.

As to `CC(CCN1CCc2nc(-c3ccccc3)c(-c3ccccc3)cc2C1)=NO[C@H](C)c1cn([C@@H]2COC[C@H]2O)nn1`, the z-score is -0.381.

For `CC(C)[C@H](NC(=O)OC(C)(C)C)[C@@H](O)CC(=O)OC(C)(C)C`, the z-score came out at 1.06.

On to `CCOC(=O)C[C@H]1[C@H](OC(=O)c2ccc(C(=O)c3ccccc3)cc2)[C@@H](NC(=O)c2ccc(-c3ccccc3)cc2)c2cc(OCCCO)ccc2N1C(=O)c1ccc2ccccc2n1`, for which the z-score is -1.18.

As to `CCCNC(=O)OC[C@H]1O[C@H](CCON=C[C@@H](OC)[C@H](C)C=CCC(=O)OC)C=C[C@@H]1Oc1ccc(OC)cc1`, the z-score was -0.118.

With `CCOC(=O)CCN1C(=O)[C@H]2[C@H]3[C@H](O)[C@H](O)CC(=NNC(=O)OCc4ccc(OC)cc4)[C@@H]3CC[C@H]2C1=O`, the z-score is -1.1.
